# Only some compounds are listed: those with a hit (about 21% of all), similar ones and a draw of the others.
# SARS PLpro yeast: blocks SARS-CoV papain-like protease in a yeast assay. S. cerevisiae expressing SARS-CoV PLpro, growth rescue. Potency, µM (highest dose often 32.9 µM), without a hit: at the top dose activity, positive = growth rescue, most hits filed as activators. 330,000 tested, 0.19% active. AID 485353; note: potency is the fitted concentration of half-maximal effect; 0% is about no effect; nearly all actives have a fitted effect of over 55% in size
# Pf growth 48h: P. falciparum growth inhibition at 48 hours (one generation). P. falciparum luciferase growth in erythrocytes, 48 h. Potency, µM (series often up to 28.7 µM), for the others: at the top dose activity change, negative = inhibition, most hits filed as inhibitors. 310,000 tested, 5.9% active. AID 504832; active = well fitted inhibition curve with a large enough effect; inconclusive = small, poorly fitted or top-dose-only effect, or another doubt; inactive = no such curve, though single readings can be large or run the other way; note: potency is the fitted concentration of half-maximal effect; % is set by controls: 0 for no effect and ±100 for the full control effect
#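 Luciferase-expressing P. falciparum in infected erythrocytes (2% hematocrit, 0.1% parasitemia final) in RPMI 1640/0.5% Albumax were exposed to compound for 48 hours at 37 C, 5% CO2; growth read as luminescence.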
# Pf growth 96h: P. falciparum growth inhibition at 96 hour, primary screen for plastid delayed-death inhibitors | 320,000 tested, 6.9% active | Potency, µM (doses to about 28.7 µM), for inactives: top-dose activity change, negative = inhibition, hits mostly inhibitors | P. falciparum luciferase reporter growth, 96 h | AID 504834; active = well fitted inhibition curve with a large enough effect; inconclusive = small, poorly fitted or top-dose-only effect, or another doubt; inactive = no such curve, though single readings can be large or run the other way; note: potency is the fitted concentration of half-maximal effect; % is set by controls: 0 for no effect and ±100 for the full control effect
#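 Luminescence readout: decreased luciferase signal marks inhibited growth of reporter-expressing P. falciparum in infected red cells (2% hematocrit, 0.05% parasitemia final), exposed to compound two generations (96 h, 37 C, 5% CO2).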
# Shiga inhibitor: Shiga toxin inhibition; Vero cells, Shiga toxin protein synthesis inhibition reporter; inhibition, % at 38.7 µM; 290,000 tested, 9.2% active; in the data active = inhibition mostly above about 28%, no sharp cut-off; inactive = mostly below about 43%; note: 0% is about no effect
# NS1 inh: influenza NS1 inhibition; Potency, µM (doses to about 46.1 µM), without a hit: at the highest dose activity, positive = more growth; 270,000 tested, 0.4% active; AID 2326; note: potency is the fitted concentration of half-maximal effect; actives are rising curves; nearly all actives have a fitted effect of over 50% in size
#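 OD600 was taken as the measure of yeast growth restored by compound in an NS1-expressing S. cerevisiae strain. Cells had been washed out of glucose medium and diluted 1:100 into galactose -URA medium, pH 6.0.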
# CHX counter: affects cycloheximide protein synthesis inhibition readout, counter-screen; cell reporter, cycloheximide protein synthesis inhibition counterscreen; max response, %; 300,000 tested, 12% active; AID 2314; in the data active = max response mostly above about 13%, no sharp cut-off; inactive = mostly below about 14%; note: read at 38.3 µM for the half of the compounds with a filed dose; 0% is about no effect
# The depositor's hits bear a star; ? = inconclusive; · = no result shown; + = active, no number; ! = repeats disagree; [ ] = dose if it differs, or a comment. Unless noted, calls come from the whole dose curve.
SMILES,SARS PLpro yeast,Pf growth 48h,Pf growth 96h,Shiga inhibitor,NS1 inh,CHX counter
COc1ccc(-n2ccnc2SCC(=O)Nc2ccc(OC)cc2OC)cc1,2%,4%,33%,-16,-118%,-5
C/C(=N\NC(=O)COc1cc(C)cc(C)c1)c1ccc(N2CCOCC2)cc1,-7%,?,?,-9,-4%,-3
Cc1ccc(NC2CCCN(C(=O)c3ccoc3C)C2)cc1C (configuration not stated),-3%,0%,?,-4,4%,2
Cc1cc(C#Cc2c(-c3ccccc3)n(C)c3ccccc23)ccc1F,-14%,?,5.9µM*,5,14%,-1
COc1cc(OC)c(OC)cc1CN1CCN(Cc2ccco2)CC1,0%,0%,?,-8,-8%,2
COc1ccc(CCNC(=O)CCCN2C(=O)c3ccccc3C2=O)cc1,-1%,-3%,0%,15,-1%,6
Cc1cccc(C)c1N1CCN(c2ccc3nnc(C(F)(F)F)n3n2)CC1,-15%,9.3µM*,·,-3,9%,-2
COc1ccc(NC(=O)CSc2nnc3c4c(nc(-c5ccccc5)n23)CC(C)(C)OC4)cc1,29%,-104%,?,-3,11%,-2
O=c1cc(NCc2ccc3c(c2)OCO3)[nH]c(=O)n1-c1ccc(Cl)cc1,13%,-15%,14%,1,7%,3
CC(C)(C)NC(=O)c1ccccc1-c1nc(-c2ccccc2Cl)no1,-3%,30%,2.1µM*,30,-66%,25*
CCOC(=O)c1cc(C(=O)OCC)cc(-n2cc(O)c(C(=O)OCC)n2)c1,-4%,2%,?,-8,11%,-1
O=C(Nc1ccc(/C=C/c2nc3ccccc3o2)cc1)c1c(F)cccc1F,-1%,-66%,-36%,+,7%,28*
COc1ccc(CCC(C)NCCc2ccc(Cl)cc2Cl)cc1 (configuration not stated),·,?,-14%,-9,-17%,-9
O=C(CN(Cc1ccc(F)cc1)C(=O)CCC(=O)Nc1nccs1)NCc1ccc(F)cc1,2%,-18%,16%,-2,-5%,1
COc1ccc(/C=N/N2CCN(c3ccc(Cl)cc3)CC2)cc1O,-2%,9%,125%,-5,-8%,-1
CC(C)COc1cccc(C(=O)Nc2ccc(CN3CCOCC3)cc2)c1,0%,-28%[0.00184 µM],8.3µM*,16,3%,17
CN1CCN(C(=O)C2CCC(=O)N(CCc3cccc(F)c3)C2)CC1 (configuration not stated),?,?,9.3µM*,-6,29%,0
COc1cccc(C(c2ccccc2)N2C3CCC2CN(S(=O)(=O)c2ccc(F)cc2)CC3)c1 (configuration not stated),-6%,2.1µM*,0%,·,·,·
COc1cc(N2CCCC2)c(OC)cc1/C=c1/sc2nc3ccccc3n2c1=O,-4%,33%,2%,13,-3%,-2
Cc1ccc(C(=O)OCC(=O)c2c[nH]c3ccccc23)cc1S(=O)(=O)N1CCOCC1,-4%,?,?,·,·,·
COc1cc(OC)c2ccc(=O)oc2c1C(CCN1CCCC1)c1ccc2c(c1)OCO2 (configuration not stated),7%,?,?,-12,4%,-7
COc1ccc2cc3cc(C(=O)NC(C)C)oc3nc2c1,-17%,·,2.9µM*,75*,-15%,48*
CC(C)(C)c1ccc(N2C(=O)Cc3c2nc(N)c(C#N)c3N)cc1,7%,37%,·,43,-1%,35*
CC(C)(C)NC(=O)C(c1ccncc1)N(C(=O)Cn1nnc(-c2ccc(F)cc2)n1)c1ccc(F)cc1 (configuration not stated),0%,2.6µM*,4%,-15,-1%,-1
CC(C)(C)C(=O)Nc1nnc(SCC(=O)NCc2ccco2)s1,-19%,5%,1%,-4,-3%,-1
SMILES,SARS PLpro yeast,Pf growth 48h,Pf growth 96h,Shiga inhibitor,NS1 inh,CHX counter
CC(C)(CNC(=O)c1ccc(-c2cccc(C(F)(F)F)c2)o1)N1CCOCC1,-9%,?,-9%,·,·,·
CC(O)c1nc2ccccc2n1CCCOc1ccccc1 (configuration not stated),-3%,7%,7%,-5,-1%,-3
COc1ccccc1CN1C[C@@H]2C[C@@H](C3=Cc4cc(Cl)ccc4OC3)N3CCC[C@@]23C1=O,0%,?,13µM*,3,16%,-2
O=C(/C=C/c1cccc(Cl)c1)N1CCC(Cc2ccccc2)CC1,-22%,33%,-10%,54*,-33%,12*
CC(C)CCn1c(=O)c2ccccc2n2c(CN3CCOCC3)nnc12,-3%,-25%,-10%,-23,·,5
COC(=O)c1ccc(CSc2nc(-c3ccccc3)cs2)o1,-1%,9%,-3%,45,-16%,22*
Cc1ccc(S(=O)(=O)N/N=C/c2ccccc2O)cc1,0%,13%,-25%,-5,0%,-2
O=C(Nc1cccc(NC(=O)c2ccco2)c1)c1ccccc1,-4%,22%,-15%,-9,-5%,13
CC(=O)c1c(C)oc2c1C(=O)c1ccccc1C2=O,26%,?,-29%,23,-16%,-3
COc1ccc(/C=C/C(=O)Nc2cc(C)nn2-c2nc3ccccc3n2Cc2cccc([N+](=O)[O-])c2)cc1,4%,?,9.3µM*,18,6%,5
C[n+]1c(/C=C/c2ccc3c(c2)OCO3)ccc2ccccc21,-4%,429%,-18%,95*,·,51*
CN(Cc1ccccc1)C(=O)CC(c1ccccc1)c1cc(Cl)ccc1O (configuration not stated),-1%,?,10µM*,-14,10%,-1
O=C(Nc1ccc(/C=C/c2nc3ccccc3o2)cc1)c1cccc(C(F)(F)F)c1,-4%,46%,40%,102*,14%,34*
N#Cc1ccccc1NC(=O)c1ccc2c(Cl)c3c(nc2c1)CCCC3,?,?,4%,91*,-15%,53*
CCC(C)C(NC(=O)c1ccccc1)C(=O)Nc1ccc(S(=O)(=O)Nc2cc(C)nc(C)n2)cc1 (configuration not stated),-1%,?,?,·,·,·
COc1cccc(NC(=O)C(C)Sc2nnc(C3CC3)n2C2CC2)c1 (configuration not stated),1%,?,-27%,·,·,·
O=C(N/N=C/c1cn(-c2ccccc2)nc1-c1cc2ccccc2o1)c1ccncc1,-23%,-33%,-45%,132*,4%,85*
CN(C)S(=O)(=O)c1ccc(-c2ccccc2)cc1,0%,-16%,?,3,10%,10

# From PubChem BioAssay
